Compound activity: PubChem BioAssay, National Center for Advancing Translational Sciences (NCATS)
HCV inh: blocks hepatitis C virus | Huh7.5.1 HCVcc-Cre infection, luciferase reporter, 44 h | Potency, µM (titrated, usually from 41.8 µM), hits mostly inhibitors | actives 3.4% (n = 340,000) | AID 651820; active means well fitted inhibition curve with a large enough effect; inconclusive means small, poorly fitted or top-dose-only effect, or another doubt; inactive means no such curve, though single readings can be large or run the other way
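Cells seeded at 1,000/well and cultured 4 h, then compounds added followed by HCVcc-Cre virus (~0.5 moi). After 44 h further culture, luciferase substrate was added, plates held 15 min at room temperature, and luminescence read for 15 sec.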
VACV Venus inh: inhibitors of vaccinia virus (Venus reporter). Vaccinia virus Venus reporter expression, fluorescence. Potency, µM (series often up to 36.5 µM), usual class: inhibitors. actives 0.46% (n = 330,000). AID 720580; calls by dose curve; tested in A549 cells; further: nearly all actives have a fitted effect of over 30% in size
Vaccinia mCherry: inhibitors of vaccinia virus infection (mCherry reporter signal); Vaccinia virus mCherry reporter infection, fluorescence; Potency, µM (titrated, usually from 36.5 µM), actives largely listed as inhibitors; actives 0.63% (n = 310,000); AID 720579; calls by dose curve; tested in A549 cells; further: nearly all actives have a fitted effect of over 35% in size
MARV entry inh: blocks Marburg virus binding to or entry into cells | Marburg virus pseudotyped entry inhibition, cell reporter | Potency, µM (doses to about 37.8 µM), hits mostly inhibitors | actives 1.8% (n = 300,000) | AID 540276; calls by dose curve; tested in HEK293 cells
Lassa entry inh: Lassa virus entry inhibition | Potency, µM (series often up to 37.9 µM), most hits filed as inhibitors | AID 540256 | Lassa virus pseudotype entry inhibition, cell reporter | actives 1.2% (n = 300,000); calls by dose curve; tested in HEK293 cells; further: nearly all actives have a fitted effect of over 50% in size
Hits are given with their value; . = inactive; ? = inconclusive; / = not tested or not shown; ! = not active in a repeat; [ ] = another dose, or the depositor's remark. This is a sample that favours compounds with a hit; in the whole collection about 4.6% have one here.

SMILES	HCV inh	VACV Venus inh	Vaccinia mCherry	MARV entry inh	Lassa entry inh
CCCCOn1c(C)c(C(C)=O)c2c3no[n+]([O-])c3ccc21	.	.	.	.	.
CCOC(=O)c1c(C)n(OCc2ccccc2)c2ccc3c(no[n+]3[O-])c12	7.08µM	.	.	?	?
Nc1nonc1-n1nnc(C(=O)N/N=C/c2cc(Br)cs2)c1-c1ccccc1	.	.	.	5.6µM	.
COc1cc2c(cc1OC)C(Cc1ccc(O)cc1)N(C)CC2 (centres undefined)	.	.	.	.	.
Cn1c(N)c(C(=O)COC(=O)c2ccccc2C(=O)c2ccccc2)c(=O)n(C)c1=O	.	/	/	/	/
C/C(Cn1nnc([N+](=O)[O-])n1)=N\NC(=O)c1ccccc1	?	13µM	?	?	.
NC1=NC(=O)/C(=C\c2ccc(-c3ccccc3[N+](=O)[O-])o2)S1	/	.	.	/	/
COc1ccc(-n2c(SCC(N)=O)nc3sc4c(c3c2=O)CCC4)cc1	10µM	.	.	.	.
N#Cc1nc(-c2ccccc2)cc(-c2ccccc2)n1	/	.	.	/	/
COc1cccc(C(=O)NC(=S)Nc2ccc(N3CCCC3)cc2)c1	?	.	/	.	?
CCC(C)(C)n1nnnc1C(c1cc2cc(C)ccc2[nH]c1=O)N1CCCc2ccccc21 (centres undefined)	.	.	.	.	.
COc1ccccc1CNC(=O)COC(=O)c1cccc(S(=O)(=O)N2CCOCC2)c1	11µM	.	.	.	.
FC(F)(F)c1cccc(Nc2c3c(nc4ccc(Cl)cc24)CCC3)c1	/	.[7.34 µM]	.[7.34 µM]	?	?
Cn1c(=N)n(CC(=O)c2ccccc2)c2ccccc21	.	.	?	2µM	7.1µM
COc1ccccc1NS(=O)(=O)c1cccc(NC(=O)C2CC2)c1	.	/	/	/	/
Cc1ccc2cccc(NC(=O)c3ccc(C#N)cc3F)c2n1	/	.	.	.	.
Cc1ccc(S(=O)(=O)/N=C(\CCl)N2CCOCC2)cc1	10µM	?	?	?	?
O=C(NC(=S)Nc1ccc(N2CCOCC2)cc1)c1cccc(Cl)c1	25µM	.	.	?	.
O=C(C1CCC1)N1CCc2cc(S(=O)(=O)NCCN3CCN(c4ccccc4F)CC3)ccc21	?	?	?	13µM	16µM
Cc1cccc(N2CCN(C(=O)c3ccc4c(Cl)c5c(nc4c3)CCCC5)CC2)c1C	/	.	.	.	.
Cc1nn(C(C)(C)C)c(OC(=O)c2cccs2)c1S(=O)(=O)c1ccccc1	?	?	?	?	11µM
CCCCC(=O)NC(c1ccc(Cl)cc1)c1ccc2cccnc2c1O (centres undefined)	?	?	6.3µM	4µM	?
CC(C)(C)[S+](=O)([O-])/C(C#N)=C/NC1=NCCCC1	/	/	/	.	/
c1ccc(-c2cc3c(N4CCOCC4)ncnc3s2)cc1	10µM	.	.	.	.
Cc1ccc(S(=O)(=O)N2CCC3(CC2)OCCN3S(=O)(=O)c2c(C)cc(C)cc2C)cc1	10µM	.	.	.	?
SMILES	HCV inh	VACV Venus inh	Vaccinia mCherry	MARV entry inh	Lassa entry inh
Cc1cc(-c2ccccc2)nc(SCC(=O)N2CCCC2)n1	25µM	.	.	?	.
[O-]C(=C(C(=S)Nc1cccc2ccccc12)[n+]1cccc(CO)c1)c1ccc(Cl)s1	7.94µM	.	.	.	.
CN(C)CCNc1nc2sc3c(c2c(=O)n1Cc1ccccc1)CCCCC3	11µM	.	.	10µM	.
COc1ccc(CCNc2nc(N3CCCCC3)nc(N3CCCCC3)n2)cc1OC	22.4µM	.	/	?	?
Cc1ccc(C)c(N2CCN(C3(c4ccccc4)C(=O)c4ccccc4C3=O)CC2)c1	/	.	.	.	.
C=Cc1cc(OC)c2c(c1)c(=O)oc1c2cc(OC)c2c(O)ccc(C3OC(C)C(O)C(C)(O)C3O)c21 (centres undefined)	1µM	1µM	?	?	0.4µM
CC(C)(C)C1CCc2c(sc(NC(=O)Cn3nnc(-c4ccccc4F)n3)c2C#N)C1 (centres undefined)	/	.	.	.	.
CC(C)c1nc2cccnc2n1C1CCN(C(=O)Cn2cccn2)CC1	/	.	.	/	/
COc1ccc(Nc2nc(N3CCCC3)nc(N3CCCC3)n2)c(OC)c1	10µM	/	/	2.06µM	.
Cc1cc(C)cc(-n2c(SCC(N)=O)nc3c(oc4ccccc43)c2=O)c1	/	.	.	.	/
Nc1nc(NCCc2ccc(O)cc2)nc2nc(-c3ccco3)nn12	/	.	.	/	/
COc1ccc(S(=O)(=O)N2CCC3(CC2)OCCN3S(=O)(=O)c2c(C)cc(C)cc2C)cc1	?	.	.	?	?
CCCOC(=O)c1ccc(Oc2c(-c3ccc(OC)cc3O)n[nH]c2C)cc1	?	?	.[1.46 µM]	.	11µM
CC(=O)[C@@]1(O)CC[C@H]2[C@@H]3C=C(Cl)C4=CC(=O)[C@@H]5C[C@@H]5[C@]4(C)[C@H]3CC[C@@]21C	/	.	.	/	/
CC(=O)Nc1c(C)nn(-c2ccccc2)c1N1CCC(C(=O)Nc2ccccc2F)CC1	/	.[7.34 µM]	.[7.34 µM]	/	.
O=C(NCc1ccc(F)cc1)c1ccccc1OCc1ccccc1	.	.	.	?	?
Cc1sc2ncnc(NCC(C)(C)N3CCOCC3)c2c1C	5.6µM	?	/	?	?
Cc1ncc(CSc2nnnn2-c2ccccc2)c(N)n1	.	.	.	.	.
CCN1C(=O)[C@@H]2[C@H]3[C@H](O)[C@H](O)CC(=NOC[C@H]4O[C@H](c5ccccc5)C=C[C@H]4Oc4ccc(OC)cc4)[C@@H]3CC[C@H]2C1=O	/	/	/	.	/
CC1CN(C(=O)/C=C/c2ccc([N+](=O)[O-])s2)CC(C)O1 (centres undefined)	?	?	?	11µM	?
CCOC(=O)C1(Cc2ccccc2C(F)(F)F)CCN(C2CCCC2)CC1	.	.	.	7.9µM	?
Cc1cc(C2=NNC(=NC3CC3)SC2)c(C)n1-c1ccccc1F	11.2µM	/	/	0.13µM	0.13µM
CCN(CCCN(C)C)c1ccc(/C=C/c2ccnc3ccccc23)cc1	/	.	.	/	/
CCCN(CC(=O)Nc1ccccc1C)C(=O)c1cccc(S(=O)(=O)N2CCc3ccccc3C2)c1	22µM	.	.	?	?
CCCOC(=O)c1ccc(Oc2cn[nH]c2-c2ccc(O)cc2O)cc1	8.9µM	/	/	/	/
SMILES	HCV inh	VACV Venus inh	Vaccinia mCherry	MARV entry inh	Lassa entry inh
COc1ccc([N+](=O)[O-])cc1/C=N/Nc1nc(N2CCCCC2)nc(N2CCCCC2)n1	20µM	.	.	.	.
NC(=O)c1sc(-n2cnc3ccccc32)cc1OCc1ccccc1Br	/	/	/	/	8.88µM
Cc1ccccc1N=C1NN=C(c2ccccc2F)CS1	?	/	/	14.6µM	?
O=C(c1cccs1)N1C[C@H](O)[C@H](n2cc(C3CC3)nn2)C[C@@H]1c1ccc(Cl)cc1	/	/	/	/	.
CCCCCC(=O)/C=C/C=C\CCCCCCCC(=O)O	/	.[0.293 µM]	.[0.293 µM]	/	/
COc1cc(-c2coc3c(C(=O)NCc4ccc(OC)c(OC)c4)cccc23)ccc1O	/	?	15.8µM	/	/
COC1=CC2C(=O)C(C1=O)C1c3ccccc3CC21 (centres undefined)	/	/	/	.	/
